Each structure is given as a SMILES string. This is part of a sample that, as a whole, favours compounds with a hit. Of some 79,000 tested, about 15% had one in any assay. Unmarked numbers belong to inactive results. Activity calls are given as the source filed them. No stated cut-off is given here; in the data, active means growth inhibition above about 70%; inactive means the rest.

The results in this text go back to PubChem BioAssay (NCI).

Assay [1] is described as follows: NCI Yeast Anticancer Drug Screen. Data for the rad50 strain (AID 155).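 Further: 0% = growth of vehicle-only cultures of the same strain.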 The note with it: S. cerevisiae rad50 strain growth inhibition, hits give high values. The essentials: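 A DNA repair-deficient yeast mutant serves as the test organism; compound-induced growth inhibition is calculated against vehicle-treated cells.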
Assay [2] can be described thus: NCI Yeast Anticancer Drug Screen. Data for the mec2-1 strain (AID 157). The note with it: S. cerevisiae mec2-1 strain, hits give high values. The procedure, abridged:
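Yeast mec2-1 mutant treated with compound. Readout: growth inhibition vs vehicle controls.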

Assay [3] can be described thus: NCI Yeast Anticancer Drug Screen. Data for the sgs1 mgt1 strain (AID 161).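 Further: 0% = growth of cultures given vehicle only.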 To be noted: S. cerevisiae sgs1 mgt1 strain, hits give high values. The procedure, abridged: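 Inhibition of yeast growth, normalised to vehicle-treated controls, is reported for a strain bearing genetic alterations in DNA damage repair.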
Assay [4] is described as follows: NCI Yeast Anticancer Drug Screen. Data for the cln2 rad14 strain (AID 165).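 Further: 0% = growth equal to vehicle treated cultures.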 To be noted: S. cerevisiae cln2 rad14 strain, hits give high values. The procedure, abridged: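 cln2 rad14 yeast strain; compound exposure; growth inhibition read vs vehicle controls.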
The nature of assay [5]: NCI Yeast Anticancer Drug Screen. Data for the bub3 strain (AID 167). To be noted: S. cerevisiae bub3 mutant strain, hits give high values. The procedure, abridged:
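Inhibition values come from growth of compound-treated mutant yeast normalised to vehicle-treated controls.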

A short description of assay [6]: NCI Yeast Anticancer Drug Screen. Data for the mlh1 rad18 strain (AID 175). To be noted: S. cerevisiae mlh1 rad18 strain growth inhibition, hits give high values. The procedure, abridged:
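Yeast w/ defined DNA-repair lesions; compound exposure; growth vs vehicle controls → % inhibition.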

The mark [7] stands for this setting: at 5.0 µM (retest, dose inferred, filed as 0.5).
The mark [8] stands for this setting: at 50.0 µM (retest, dose inferred, filed as 5.0).

As for `Oc1cc(CNCc2ccccc2)c(O)c(CNCc2ccccc2)c1`, the growth inhibition was 10% in assay [1] (setting [7]); 10% in assay [1] (setting [8]); -4% in assay [1] (at 50.0 µM); 17% in assay [2] (setting [7]); 24% in assay [2] (setting [8]); 31.9% in assay [2] (at 50.0 µM). Moreover, the growth inhibition in assay [3] (setting [7]) is 5%; in assay [3] (setting [8]), 11%; in assay [3] (at 50.0 µM), 5.25%; in assay [4] (setting [7]) it was 3%; in assay [4] (setting [8]), -13%; in assay [4] (at 50.0 µM) it was 38.2%. Moreover, the growth inhibition was -1% in assay [5] (setting [7]); -4% in assay [5] (setting [8]); 1.95% in assay [5] (at 50.0 µM); 8% in assay [6] (setting [7]); 15% in assay [6] (setting [8]); 17% in assay [6] (at 50.0 µM).

Turning to `CC(C)COP(=O)(OCC(C)C)C(NS(=O)(=O)c1ccccc1)(C(F)(F)F)C(F)(F)F`, the growth inhibition in assay [1] (setting [7]) is 4%; in assay [1] (setting [8]) it was 11%; in assay [1] (at 50.0 µM) it was 63.5%; in assay [2] (setting [7]), -12%; in assay [2] (setting [8]), -2%; in assay [2] (at 50.0 µM), 82.7% (active). For the same molecule, the growth inhibition was 7% in assay [3] (setting [7]); -5% in assay [3] (setting [8]); -2.35% in assay [3] (at 50.0 µM); 27% in assay [4] (setting [7]); 42% in assay [4] (setting [8]); 6.85% in assay [4] (at 50.0 µM). Besides, the growth inhibition in assay [5] (setting [7]) was -6%; in assay [5] (setting [8]), 8%; in assay [5] (at 50.0 µM) it was -3.8%; in assay [6] (setting [7]), 0%; in assay [6] (setting [8]) it was 3%; in assay [6] (at 50.0 µM), 90.2% (active).

With `O=C(O)c1c[nH]c2cc(Cl)ccc2c1=O`, the growth inhibition in assay [1] (setting [7]) is 4%; in assay [1] (setting [8]), -5%; in assay [1] (at 50.0 µM), -1.55%; in assay [2] (setting [7]) it was 1%; in assay [2] (setting [8]), 5%; in assay [2] (at 50.0 µM), -20.9%. Besides, the growth inhibition in assay [3] (setting [7]) was -8%; in assay [3] (setting [8]), -3%; in assay [3] (at 50.0 µM), -22.1%; in assay [4] (setting [7]) it was 2%; in assay [4] (setting [8]) it was 1%; in assay [4] (at 50.0 µM), 90.9% (active). The growth inhibition in assay [5] (setting [7]) is 1%; in assay [5] (setting [8]), -2%; in assay [5] (at 50.0 µM), -19.8%; in assay [6] (setting [7]) it was -1%; in assay [6] (setting [8]) it was -4%; in assay [6] (at 50.0 µM) it was 12.2%.

Regarding `Cc1csc2[n+]1C(=O)/C(=C\c1ccc([N+](=O)[O-])cc1)S2`, the growth inhibition in assay [1] (setting [7]) is 30%; in assay [1] (setting [8]) it was 74% (active); in assay [1] (at 50.0 µM) it was 69.6%; in assay [2] (setting [7]), 21%; in assay [2] (setting [8]), 71% (active); in assay [2] (at 50.0 µM), 56.2%. Also, the growth inhibition is 32% in assay [3] (setting [7]); 80% (active) in assay [3] (setting [8]); 50.3% in assay [3] (at 50.0 µM); 7% in assay [4] (setting [7]); 67% in assay [4] (setting [8]); 57.5% in assay [4] (at 50.0 µM). Moreover, the growth inhibition is 26% in assay [5] (setting [7]); 76% (active) in assay [5] (setting [8]); 46.9% in assay [5] (at 50.0 µM); 24% in assay [6] (setting [7]); 82% (active) in assay [6] (setting [8]); 78.3% (active) in assay [6] (at 50.0 µM).

Regarding `C/C=C/C=C\C1OC(O)([C@H](CC)C(=O)NC/C=C/C=C(\C)[C@H](OC)C(C)C2OC(\C=C/C=C/C=C(\C)C(=O)c3c(O)ccn(C)c3=O)[C@H](O)[C@@H]2O)C(O)C(O)C1(C)C` (stereo not given in full), the growth inhibition in assay [1] (setting [7]) is -23%; in assay [1] (setting [8]), -46%; in assay [1] (at 50.0 µM), 35.5%; in assay [2] (setting [7]) it was -26%; in assay [2] (setting [8]), -18%; in assay [2] (at 50.0 µM) it was 9.5%. For the same molecule, the growth inhibition is -13% in assay [3] (setting [7]); 34% in assay [3] (setting [8]); 80.5% (active) in assay [3] (at 50.0 µM); -14% in assay [4] (setting [7]); 35% in assay [4] (setting [8]); 26.9% in assay [4] (at 50.0 µM). Moreover, the growth inhibition in assay [5] (setting [7]) was -42%; in assay [5] (setting [8]), -26%; in assay [5] (at 50.0 µM), 26.1%; in assay [6] (setting [7]) it was -41%; in assay [6] (setting [8]) it was -62%; in assay [6] (at 50.0 µM) it was 17%.

Take `c1ccc(CCCCc2ccncc2)cc1`: the growth inhibition was 1% in assay [1] (setting [7]); 28% in assay [1] (setting [8]); 87.3% (active) in assay [1] (at 50.0 µM); 1% in assay [2] (setting [7]); 13% in assay [2] (setting [8]); 46.2% in assay [2] (at 50.0 µM). Further, the growth inhibition in assay [3] (setting [7]) is 0%; in assay [3] (setting [8]) it was 47%; in assay [3] (at 50.0 µM) it was 94% (active); in assay [4] (setting [7]), 5%; in assay [4] (setting [8]), 11%; in assay [4] (at 50.0 µM), 63.6%. Also, the growth inhibition is 24% in assay [5] (setting [7]); 81% (active) in assay [5] (setting [8]); 93.5% (active) in assay [5] (at 50.0 µM); -3% in assay [6] (setting [7]); 18% in assay [6] (setting [8]); 88.5% (active) in assay [6] (at 50.0 µM).

With `O=C(C(/C=N\C(=S)Nc1ccccc1Cl)=C(/O)c1ccccc1)c1ccccc1`, the growth inhibition in assay [1] (setting [7]) is 86% (active); in assay [1] (setting [8]), 99% (active); in assay [1] (at 50.0 µM) it was 99.4% (active); in assay [2] (setting [7]) it was 81% (active); in assay [2] (setting [8]), 100% (active); in assay [2] (at 50.0 µM) it was 99% (active). In addition, the growth inhibition in assay [3] (setting [7]) was 55%; in assay [3] (setting [8]), 99% (active); in assay [3] (at 50.0 µM) it was 99.3% (active); in assay [4] (setting [7]), 95% (active); in assay [4] (setting [8]), 99% (active); in assay [4] (at 50.0 µM) it was 98.4% (active). The growth inhibition was 99% (active) in assay [5] (setting [7]); 99% (active) in assay [5] (setting [8]); 99.3% (active) in assay [5] (at 50.0 µM); 90% (active) in assay [6] (setting [7]); 99% (active) in assay [6] (setting [8]); 99.1% (active) in assay [6] (at 50.0 µM).

`CC12CC[C@@H](C(C)(C)O)C1[C@@H](O)CC1(C)C2CCC2[C@@]3(C)CC[C@H](O)C(C)(C)C3C(O)C[C@]21C` (stereo not given in full): the growth inhibition is 17% in assay [1] (setting [7]); 98% (active) in assay [1] (setting [8]); 90% (active) in assay [1] (at 50.0 µM); 19% in assay [2] (setting [7]); 99% (active) in assay [2] (setting [8]); 92.5% (active) in assay [2] (at 50.0 µM). The growth inhibition in assay [3] (setting [7]) was 9%; in assay [3] (setting [8]), 98% (active); in assay [3] (at 50.0 µM) it was 92.3% (active); in assay [4] (setting [7]), 17%; in assay [4] (setting [8]), 98% (active); in assay [4] (at 50.0 µM), 91.4% (active). Also, the growth inhibition in assay [5] (setting [7]) was 15%; in assay [5] (setting [8]), 98% (active); in assay [5] (at 50.0 µM) it was 91.8% (active); in assay [6] (setting [7]) it was 41%; in assay [6] (setting [8]), 98% (active); in assay [6] (at 50.0 µM), 91.8% (active).

Take `CC1/C(=N\O)CC(c2ccccc2)N(C)C1c1ccccc1` (stereo not given): the growth inhibition in assay [1] (setting [7]) is 96% (active); in assay [1] (setting [8]), 96% (active); in assay [1] (at 50.0 µM), 98.2% (active); in assay [2] (setting [7]), 96% (active); in assay [2] (setting [8]) it was 98% (active); in assay [2] (at 50.0 µM), 98.2% (active). For the same molecule, the growth inhibition in assay [3] (setting [7]) was 96% (active); in assay [3] (setting [8]), 97% (active); in assay [3] (at 50.0 µM), 97.7% (active); in assay [4] (setting [7]) it was 58%; in assay [4] (setting [8]) it was 78% (active); in assay [4] (at 50.0 µM), 83.5% (active). The growth inhibition in assay [5] (setting [7]) was 94% (active); in assay [5] (setting [8]), 96% (active); in assay [5] (at 50.0 µM) it was 98% (active); in assay [6] (setting [7]), 95% (active); in assay [6] (setting [8]), 97% (active); in assay [6] (at 50.0 µM) it was 97.7% (active).

As for `CCN(CC)CCOC(=O)c1ccc(N=Nc2ccc(O)c3ccccc23)cc1`, the growth inhibition in assay [1] (setting [7]) is 0%; in assay [1] (setting [8]), 99% (active); in assay [1] (at 50.0 µM), 98.8% (active); in assay [2] (setting [7]), 4%; in assay [2] (setting [8]), 100% (active); in assay [2] (at 50.0 µM), 99.1% (active). The growth inhibition in assay [3] (setting [7]) was 6%; in assay [3] (setting [8]), 99% (active); in assay [3] (at 50.0 µM), 99% (active); in assay [4] (setting [7]) it was 6%; in assay [4] (setting [8]), 99% (active); in assay [4] (at 50.0 µM) it was 86.8% (active). The growth inhibition is -2% in assay [5] (setting [7]); 99% (active) in assay [5] (setting [8]); 41.1% in assay [5] (at 50.0 µM); -7% in assay [6] (setting [7]); 99% (active) in assay [6] (setting [8]); 99% (active) in assay [6] (at 50.0 µM).
